Measurements reported in PubChem BioAssay (EPA / NIEHS).
Results filed as inconclusive are left out. Active and inactive are the calls of the source. The calls were made as follows: active = hit-call score of the fitted dose curve at least 0.9, where 1 is the maximum; inconclusive = response in the unintended direction; inactive = score below 0.9.

target: Bile acid receptor (Homo sapiens) (UniProt Q96RI1); test: ATG_FXR_TRANS: Attagene TRANS-FACTORIAL HepG2 Assay for Farnesoid X Receptor (FXR) (AID 2282979); settings: HepG2 Attagene TRANS FXR-GAL4 reporter transcription;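 also: hits raise reporter mRNA above DMSO so AC50 marks FXR activation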
Description: ATG_TRANS is a cell-based, multiplexed-readout assay that uses HepG2, a human liver cell line, with measurements taken at 24 hours after chemical dosing in a 24-well plate.ATG_FXR_TRANS is one of 30 assay component(s) measured or calculated from the ATG_TRANS assay. It is designed to make measurements of mRNA induction, a form of inducible reporter, as detected with fluorescence intensity signals by Reverse transcription polymerase chain reaction (RT-PCR) and Capillary electrophoresis technology.Data from the assay component ATG_FXR_TRANS was analyzed into 1 assay endpoint. This assay endpoint, ATG_FXR_TRANS, was analyzed in the positive analysis fitting direction relative to DMSO as the negative control and baseline of activity. Using a type of inducible reporter, measures of mRNA for gain-of-signal activity can be used to understand the reporter gene at the transcription factor-level as they relate to the gene NR1H4. Furthermore, this assay endpoint can be referred to as a primary readout, because this assay has produced multiple assay endpoints where this one serves a reporter gene function. To generalize the intended target to other relatable targets, this assay endpoint is annotated to the nuclear receptor intended target family, where the subfamily is non-steroidal.
Human liver HepG2 cells are transiently transfected with multiple reporter transcription units (MRTUs) in 6-well plates using FuGene 6 reagent (Roche; 3 ml FuGene/1 mg DNA). The MRTU constructs are regulated by a cis-regulating element (promoter). […] A major difference between the CIS and TRANS system is that in CIS activities of endogenous TFs are measured, whereas the TRANS assay evaluates changes in activities of exogenous, chimeric NR-Gal4 proteins. […] At the end of 24 hour incubation, total RNA was isolated using TriZol reagent (Invitrogen). The isolated RNA is then reverse-transcribed using oligo(dT) primer and Mo-MLV reverse transcriptase (Invitrogen) with DNAse I (Ambion) treatment for 30 min. The one-tenth of the produced cDNA was amplified by PCR using Taq DNA polymerase (Invitrogen) and two reporter sequence-specific primers. The PCR products were fluorescently labeled by primer extension with 6-arboxyfluorescein (6-FAM) 5'-labeled reporter sequence-specific primer (2 min at 95 C, 20 s at 68 C and 10 min at 72 C) and these products were digested with 5U of HpaI (New England Biolabs) for 2h at 37 C. The fragments were purified using Qiaquick PCR columns (Qiagen), analyzed on an ABI 3130xL genetic analyzer (Applied Biosystems) with peak positions identified by using a set of X-rhodamine (ROX)-labeled MapMarker1000 molecular weight standards (BioVentures). The raw capillary electrophoresis data was processed using Attagraph software (Attagene).

Chain of Bile acid receptor (Homo sapiens) (Q96RI1 whole entry, looked up, the tested form may be a part): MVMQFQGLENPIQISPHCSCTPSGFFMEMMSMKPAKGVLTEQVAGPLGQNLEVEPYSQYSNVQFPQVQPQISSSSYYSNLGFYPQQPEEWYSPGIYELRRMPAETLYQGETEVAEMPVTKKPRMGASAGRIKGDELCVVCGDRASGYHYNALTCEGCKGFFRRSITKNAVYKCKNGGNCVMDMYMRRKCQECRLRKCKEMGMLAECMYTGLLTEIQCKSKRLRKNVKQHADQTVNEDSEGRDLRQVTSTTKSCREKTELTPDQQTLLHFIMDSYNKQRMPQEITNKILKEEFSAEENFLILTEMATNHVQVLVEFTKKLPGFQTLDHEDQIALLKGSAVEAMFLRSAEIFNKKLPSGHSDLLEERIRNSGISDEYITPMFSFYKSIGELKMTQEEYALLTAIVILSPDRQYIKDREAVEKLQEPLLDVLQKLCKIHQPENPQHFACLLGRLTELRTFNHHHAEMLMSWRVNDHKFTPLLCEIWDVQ

SMILES	outcome	AC50
OCC(CO)(CBr)CBr	inactive	
C=CC(=O)OCCC(F)(F)C(F)(F)C(F)(F)C(F)(F)C(F)(F)C(F)(F)C(F)(F)C(F)(F)F	inactive	
O=S(=O)(c1ccc(OCc2ccccc2)cc1)c1ccccc1O	inactive	
CCOC(OCC)C(=O)c1ccccc1	inactive	
O=C1c2ccccc2C(=O)c2c(O)c(O)cc(O)c21	inactive	
O=C(NO)c1ccccc1	inactive	
CCCCCCCCCCCCCC[n+]1ccccc1	inactive	
O=C1c2ccc(O)c(O)c2C(=O)c2c(O)ccc(O)c21	inactive	
OCCN1CN(CCO)CN(CCO)C1	inactive	
CC1=NN(c2ccccc2)C(=O)C1	inactive	
OCC(F)(F)C(F)(F)C(F)(F)C(F)(F)C(F)(F)C(F)(F)C(F)(F)C(F)(F)C(F)(F)C(F)(F)C(F)(F)F	inactive	
C/C=C/C(=O)C1=C(C)CCCC1(C)C	inactive	
CC1COCc2cc3c(cc21)C(C)(C)C(C)C3(C)C (stereo not given)	inactive	
Cc1ccc(C(=O)c2ccccc2)cc1	inactive	
O=C(OC(=O)C(F)(F)C(F)(F)F)C(F)(F)C(F)(F)F	inactive	
C=COC(=O)C(C)(C)CCCCCC	inactive	
CCCCN(C)C	inactive	
Nc1cc(Cl)c(-c2cc(Cl)c(N)cc2Cl)cc1Cl		11.1 µM (active)
CCc1ccccc1O	inactive	
CCCCCCCC(OC)OC	inactive	

SMILES	outcome	AC50
COC(O)c1ccccc1 (stereo not given)	inactive	
FCOC(C(F)(F)F)C(F)(F)F	inactive	
CCc1cccc(CC)c1N(COC)C(=O)CS(=O)(=O)O	inactive	
C=Cc1ccc(O)c(OC)c1	inactive	
FC1(F)C=CC(F)(F)C1(F)F	inactive	
Brc1ccc(Oc2ccc(Br)cc2Br)cc1	inactive	
CCC1CO1 (stereo not given)	inactive	
O=C1Cc2ccccc2N1c1c(Cl)cccc1Cl	inactive	
C=CC(C)(CCC=C(C)C)OC(C)=O (stereo not given)	inactive	
O=C(CC(=O)C(F)(F)C(F)(F)C(F)(F)F)c1cccs1	inactive	
O=S(=O)(O)C(F)(F)C(F)(F)C(F)(F)C(F)(F)C(F)(F)C(F)(F)C(F)(F)C(F)(F)C(F)(F)C(F)(F)F	inactive	
CC(O)COc1ccccc1 (stereo not given)	inactive	
FC(F)(F)C(F)(F)C(F)(F)Br	inactive	
O=C(O)CN(CCCN(CC(=O)O)CC(=O)O)CC(=O)O	inactive	
O=CC(F)(F)C(F)(F)C(F)(F)C(F)F	inactive	
C[N+](C)(CCCNS(=O)(=O)CCC(F)(F)C(F)(F)C(F)(F)C(F)(F)C(F)(F)C(F)(F)F)CC(=O)[O-]	inactive	
O=C1OC(=O)c2cc(-c3ccc4c(c3)C(=O)OC4=O)ccc21	inactive	
Cc1cc(Cc2cc(C)cc(C(C)(C)C)c2O)c(O)c(C(C)(C)C)c1	inactive	
NNC(=O)CCCCC(=O)NN	inactive	
CC(=O)CC(C)C	inactive	
